# Shown are actives, neighbours in structure and some others; about 3.7% of the full set was active somewhere.
# BoNT-A LC inh2: blocks Botulinum neurotoxin A light chain protease | 0.17% of 360,000 active | multiplex microsphere protease substrate cleavage, flow cytometry | inhibition, % at 10 µM | AID 588499; further: plate controls were buffer without enzyme for full effect and enzyme alone for no effect
# BoNT-F LC inh: BoNT F light chain protease inhibition; Multiplex microsphere protease cleavage assay, flow cytometry; inhibition, % at 10 µM; 0.22% of 360,000 active; in the data active means inhibition above about 35%, passing the limit was not always enough; inconclusive means no clear call, values can overlap the other calls; further: plate controls were buffer without enzyme for full effect and enzyme alone for no effect
# Anthrax LF prot: inhibitors of Bacillus anthracis lethal factor protease | inhibition, % at 10 µM | multiplex microsphere protease cleavage assay, LF | 0.12% of 360,000 active; further: plate controls were buffer without enzyme for full effect and enzyme alone for no effect
# Bead autofluor: flagged as autofluorescent in microsphere protease counterscreen; compound autofluorescence counterscreen, microsphere flow cytometry; stronger effect = higher value; fluorescence intensity (concentration not given with the values); 3.1% of 360,000 active; AID 624483; in the data active means fluorescence intensity above about 16000; inconclusive means no clear call, values can overlap the other calls
# MazF activator: MazEF (E. coli) toxin RNase activation; P0AE70; FAM/BHQ RNA-DNA oligo cleavage fluorescence, 5 h; activation, % at 20 µM; 0.32% of 350,000 active; AID 504720; in the data active means activation above about 50%
# Target sequence (P0AE70 whole entry, looked up): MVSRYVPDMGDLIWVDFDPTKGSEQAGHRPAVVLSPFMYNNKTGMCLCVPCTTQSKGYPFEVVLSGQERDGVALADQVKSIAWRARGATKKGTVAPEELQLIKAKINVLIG
# The depositor's hits bear a star; ? = inconclusive; . = no result shown; + = active, no number. Unless noted, no stated cut-off is given here; in the data, active means inhibition above about 30%; inconclusive means no clear call, values can overlap the other calls; inactive means below that.
SMILES,BoNT-A LC inh2,BoNT-F LC inh,Anthrax LF prot,Bead autofluor,MazF activator
Cc1ccc(N(C(=O)Cn2nnc(-c3ccc(C)o3)n2)C(C(=O)NC2CCCC2)c2ccco2)cc1 (stereo unspecified),0,-3,-4,10983,-3
COc1ccccc1C(=O)NC(=O)COC(=O)c1cnccn1,0,-4,-2,2871,-4
COc1ccc(C(C)=O)cc1COC(=O)c1cccc(N(C)C)c1,0,39*,-4,3334,-6
Cc1cnn(-c2nc(-c3cccs3)cc(C(F)(F)F)n2)c1,2,0,0,23064*,7
CCOC(=O)N1CCN(C(=O)CSc2ccc3nnc(-c4ccncc4)n3n2)CC1,0,0,-6,3148,4
NC(=O)c1cc([N+](=O)[O-])ccc1NCc1cccc2ccccc12,0,6,-1,3876,13
Cc1nn(CC(=O)Nc2ccc(C(=O)N(C)C)cc2)c(=O)c2ccccc12,3,5,0,19106*,-4
Cc1cc(S(=O)(=O)NCC(C)C)ccc1OCC(=O)N1CCOCC1,2,?,6,3940,8
COc1ccc(-c2cnn3c(N)c(S(=O)(=O)C(C)(C)C)cnc23)cc1,?,0,-10,21645*,-2
CC1(C(=O)Nc2cccc(Oc3ccccc3)c2)CCN1Cc1cc2ccccc2o1 (stereo unspecified),0,2,0,3330,.
COc1ccc(OC)c(CN2C(=O)c3ccccc3C2c2nnnn2-c2ccc3c(c2)OCCO3)c1 (stereo unspecified),-1,5,1,4440,.
COc1ccccc1NC(=O)Cc1noc(CSc2nnc(N)s2)n1,0,5,-1,2200,7
CN(CC(=O)Nc1ccccc1Br)c1ncnc2sccc12,0,1,-2,4398,57*
O=c1c2ccccc2sn1-c1ccc(S(=O)(=O)N2CCCCC2)cc1,17,-6,-6,6856,1
O=C(CC1NCCNC1=O)Nc1ccc2c(c1)OCO2 (stereo unspecified),-2,-8,-5,22917*,2
Cc1ccc(C2NC(=O)Cc3ccccc32)cc1 (stereo unspecified),0,-8,1,3394,247*
Cc1c(/C=N/NC(=O)c2ccc(O)cc2)c2ccccn2c1C(=O)c1ccc(F)cc1,1,-10,0,2752,6
Cc1ccc(CN2CC(C(=O)NNC(=O)c3ccc(F)cc3)CC2=O)cc1 (stereo unspecified),-2,-5,-3,9229,10
COc1ccc(S(=O)(=O)N2CCC(C(=O)NCc3cccc(OC)c3)CC2)cc1,0,18,-3,4495,2
CC(C)Cn1c(-c2csc3c2CCCC3)n[nH]c1=S,-3,-8,-7,17069*,0
OC(COc1cccc2ccccc12)CN1CCN(c2ccc(Cl)cc2)CC1 (stereo unspecified),0,35*,-3,3947,-8
Cc1cc(NC(=O)CSc2nnc(-c3ccco3)n2Cc2ccco2)no1,1,3,-10,19201*,2
O=[N+]([O-])c1cccc2nc3ccccc3c(NCCCn3ccnc3[N+](=O)[O-])c12,0,1,-7,2589,6
O=C(COC(=O)CNC(=O)C1CCCCC1)Nc1ccc(Cl)cn1,-5,-5,0,21353*,6
C[C@H]1CN([C@@H](C)CO)C(=O)CCCn2cc(nn2)CO[C@@H]1CN(C)C(=O)c1ccncc1,0,-4,-6,3819,-5
SMILES,BoNT-A LC inh2,BoNT-F LC inh,Anthrax LF prot,Bead autofluor,MazF activator
CCOC(=O)Cn1cc([N+](=O)[O-])c(OC)n1,0,-5,-2,2532,-6
COc1ccc(CN2CCOCC2)cc1Br,?,-1,0,23516*,9
CCOc1cc(NC(=O)CC(C)C)c(OCC)cc1NC(=O)CCn1nnc2ccccc21,-2,-5,-2,21013*,-2
COCOCCn1cc(CN2CCS(=O)(=O)N(Cc3ccc(-c4ccc(OC)nc4)cc3)C(C(C)C)C2=O)nn1 (stereo unspecified),0,5,-7,2917,8
O=C(Cc1cccs1)N1CCN(c2nc(-c3ccc(Cl)cc3)cs2)CC1,?,-2,-4,21233*,2
Cc1ccc(C2=NN(S(C)(=O)=O)C(c3ccc4c(c3)OCO4)C2)cc1 (stereo unspecified),2,3,3,8387,17
Nc1c(N2CCOCC2)cc(Cl)c2nonc12,?,-3,-2,23187*,-3
CCOC(=O)C1(C)CCCN(C(=O)c2ccc(C)c(F)c2)C1 (stereo unspecified),0,1,11,4063,.
O=C(C[C@H]1C(=O)N(Cc2ccccc2)C[C@@H]1c1ccc(Br)cc1)Nc1ccc(Br)cc1,0,-7,-6,3722,-3
CCCn1c(SCC(=O)Nc2nc3c(s2)CCCC3)nc2c1c(=O)n(C)c(=O)n2C,-1,-2,0,23637*,11
CCOC(=O)C1=C(c2ccccc2)Nc2ncnn2C1c1cc(OC)ccc1OC (stereo unspecified),1,2,2,21867*,7
CC(C)(C)c1csc(SCC(=O)Nc2ccc(Cl)cn2)n1,2,1,-8,18967*,-6
C=CCn1c(SCC(=O)Nc2cccc(S(=O)(=O)N(C)c3ccccc3)c2)nnc1C1CC1,-1,5,-1,6310,2
CC1(C)CC(=O)C2=C(C1)N(c1ccc(F)cc1)C(N)=C(C#N)C2c1cccs1 (stereo unspecified),-1,-1,-2,3313,8
COc1ccc(Cn2cnc3c([N+](=O)[O-])c(C)c(C)cc32)cc1,-3,-4,-7,25028*,8
CC(C)C[C@@H](CN)NC(=O)c1nc[nH]c1C(=O)N[C@@H](C)C(=O)CNC[C@H](C)NC(=O)c1nc[nH]c1C(=O)N[C@@H](C)C(=O)O,0,-3,1,3849,6
O=C(NCc1ccccc1)c1cc(=O)nc2sc(-c3ccccc3)nn12,-2,0,1,23048*,4
COc1ccc(NC(=O)c2oc3ccccc3c2C)c(OC)c1,?,-3,0,22634*,12
C/C=C1\NC(=O)[C@H](CC(N)=O)N(C)C(=O)C([C@@H](C)O)NC(=O)C(CCCc2ccc(OC)cc2)NC(=O)[C@H](C(C)C)NC(=O)/C(=C\C)NC(=O)[C@H](O)[C@@H](C[C@@H](O)CCCCCCC)NC(=O)[C@H](C)NC(=O)CN(C)C(=O)[C@H](CCC(N)=O)NC1=O (stereo partly specified),0,-8,1,3568,-2
COc1ccc(CCNC(=O)Cn2cnc3c(cnn3-c3ccccc3Cl)c2=O)cc1OC,3,4,-1,21068*,3
O=C(c1cc2cc([N+](=O)[O-])ccc2oc1=O)N1CCN(c2ncccn2)CC1,6,38*,-2,7793,-5
O=C(c1cccs1)N(C(=O)c1cccs1)c1ccc(Br)cn1,2,1,0,22230*,-7
CC1(N=Cc2cc(Cl)ccc2O)COP(=O)(Nc2ccccc2)OC1 (stereo unspecified),1,4,7,3541,2
CN1C(=O)C(CC(=O)Nc2ccc(F)cc2)N(Cc2cccs2)C1=S (stereo unspecified),-3,?,-8,3901,1
Cc1ccc(S(=O)(=O)Oc2ccc(C(c3c(C)[nH][nH]c3=O)c3c(C)[nH][nH]c3=O)cc2)cc1,-1,-3,0,8095,-3

# High-throughput results as filed in PubChem.
